# Measured values as given in PubChem BioAssay (NCI).
# About 79,000 compounds went through this panel and 15% of them were active in at least one assay; those are over-represented in the sample as a whole. Values without a mark were called inactive. Active and inactive are the calls of the source. Cut-off read from the data, not from the text of the source: active = growth inhibition above about 70%; inactive = the rest.
# Assay: NCI Yeast Anticancer Drug Screen. Data for the rad14 strain (AID 159);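 note: 0% = growth of vehicle-treated control cultures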
# Conditions: S. cerevisiae rad14 strain growth inhibition, active compounds read high
# Protocol: Growth inhibition of yeast strains with defined genetic alterations is measured as a screen for potential anti-cancer activity. Selected strains with alterations in DNA damage repair or cell cycle control were exposed to compounds and growth inhibition was measured relative to vehicle treated controls. The strain used in this assay is rad14
SMILES,growth inhibition (at 1.2 µM) [%],growth inhibition (at 3.7 µM) [%],growth inhibition (at 11.0 µM),growth inhibition (at 33.0 µM),growth inhibition (at 100.0 µM)
COc1oc(C(=O)NC2CCCCC2)c(-c2ccc(Cl)cc2)c1S(=O)(=O)c1ccccc1,-22,-17,23%,82% (active),74% (active)
CCCCN(CCCC)C(=O)/C=C/c1ccccc1,-1,-9,-3%,23%,65%
O=c1ccc(=O)n(-c2ccccc2)[nH]1,-12,-9,4%,60%,96% (active)
O=C1c2cccnc2C(=O)C2C3C=CC(C3)C12 (stereo not given),20,44,87% (active),99% (active),99% (active)
O=C(NO)Nc1cc(Cl)cc(Cl)c1,8,20,99% (active),98% (active),98% (active)
CCN(CC)CCOc1cc(C)c2cc(Cc3ccccc3)ccc2n1,4,16,25%,36%,99% (active)
O=C1NC(=O)c2ccc([N+](=O)[O-])c3cccc1c23,-2,5,21%,55%,79% (active)
CCOC(=O)C1N=[N+](c2ccccc2)C(=O)/C1=C\n1c(=S)[nH]c2ccc([N+](=O)[O-])cc21 (stereo not given),0,-2,1%,2%,8%
